Experimental data published in ChEMBL document CHEMBL3988442, “University of Dundee, Small-Polar-MMV Screening Library” (2021).
Hit rate of the full screen: of about 48,000 compounds, about 13,000 (27%) showed an effect of 50% or more. The list shows a part of the results.

test system: Wolbachia pipientis; experiment: Anti-Wolbachia Cell-Based Screen; assay type: functional; parameters: scale not given: in the data most compounds retested in dose-response had high values; conditions: 5 µM

SMILES	Percent Effect
CCN(C)C(=O)CCC(=O)c1cccs1	14.3%
Cc1ccc(OCC(=O)N2C[C@@H]3CN(C)CCO[C@@H]3C2)cc1.O=C(O)C(F)(F)F	-15%
COC(=O)c1ccc(CNCc2ccn(C)n2)cc1	138.6%
CN(Cc1ccccn1)C(=O)CC1CCOc2ccccc21 (stereo not given)	-4.334%
CCc1nc(C)c(C(C)N(C)CCOC)s1 (stereo not given)	-4.092%
CCN(CC)S(=O)(=O)NCCc1cc(C)ccc1OC	2.679%
CCN(CC)S(=O)(=O)c1cccc(C(=O)N(C)Cc2ccsc2)c1	98.21%
CNC(=O)c1cn[nH]c1C1CCCN1C(=O)c1ccccn1 (stereo not given)	122.3%
CN1CCN(C2CCN(CCOc3cccc(F)c3)CC2)C1=O	93.98%
CN(Cc1nc(C2CC2)no1)C1CCS(=O)(=O)C1 (stereo not given)	-44.33%
CC1CCN(C(=O)[C@@H]2CC[C@@H]3[C@@H](CCN3c3ncc(F)cn3)O2)CC1.O=C(O)C(F)(F)F	-5.679%
CCCc1n[nH]c(C2CN(CCNS(=O)(=O)CC)CCO2)n1 (stereo not given)	14.03%
CCn1ccnc1CN(C)c1cc(OC)ncn1	2.5%
CCCC(=O)NC1CCCN(C(=O)c2ccc(C)nc2)C1 (stereo not given)	-3.666%
CN(Cc1cccnc1)C[C@@H]1OC[C@H]2CN(Cc3ccoc3)CC[C@H]21.O=C(O)C(F)(F)F.O=C(O)C(F)(F)F.O=C(O)C(F)(F)F	6.292%
COc1ccc(S(=O)(=O)NCCCc2ccc(N(C)C)cc2)cc1Cl	10.52%
c1ccc(CN2CCC(NCCSc3cnn[nH]3)C2)cc1 (stereo not given)	-16.66%
COCCc1ncc(CN2C[C@@H](C(=O)O)[C@H](C(C)C)C2)cn1	-10.49%
CCC(=O)N1CCC2(COCc3c(C)nc(NCc4ccco4)nc32)C1 (stereo not given)	0.949%
CCc1c(C(=O)N2CCC3(CC(=O)NC3=O)C2)csc1C (stereo not given)	4.433%
Cc1cc(C)n2cc(CN3CCCC3Cn3nc(C)nc3C)nc2n1 (stereo not given)	-6.959%
CO[C@@H]1CC[C@H]2[C@H]1OCCN2Cc1ccc(F)c(F)c1.O=C(O)C(F)(F)F	101.8%
O=C(NC1CC1)C1CN(C(=O)c2cnccn2)C1	-10.02%
CCS(=O)(=O)Nc1ccn(Cc2cccc(Cl)c2)n1	-21.52%
Cc1ccc(C(=O)NCCN2CCOCC2)c(=O)[nH]1	10.08%
O=C(NCc1cccnc1)N[C@H]1CC[C@@]2(CCC(=O)N2CC2CC2)CC1.O=C(O)C(F)(F)F	109.8%
CS(=O)(=O)NC[C@H]1Cn2c(-c3ccc(Cl)cc3)cnc2CO1	-25.96%
COc1cccc(CN2CCC3(CCN(c4ncc(C)cn4)C3)C2=O)c1 (stereo not given)	-10.16%

SMILES	Percent Effect
COCCN(C)C[C@@H]1CN(C(=O)c2cccc(C#N)c2)C[C@@H]1CO	104.9%
CS(=O)(=O)CCNC(=O)Nc1sc2ccccc2c1Cl	-6.956%
CCn1ncc2c1C(COCC1CC1)CN(c1ccc(C)nn1)C2.O=C(O)C(F)(F)F.O=C(O)C(F)(F)F (stereo not given)	84.42%
CCN(CC1CCOC1)C(=O)c1cc(Cl)c2c(c1)OCO2 (stereo not given)	-2.452%
O=S(=O)(CC1CC1)c1ncc(CN2CCSCC2)n1CC1CCCO1 (stereo not given)	-0.6342%
COCCCC1CCCCN1Cc1cn2cc(C)ccc2n1 (stereo not given)	95.19%
Cc1noc(C)c1C(=O)NCC1CCCCN1Cc1ccccc1 (stereo not given)	1.84%
CC(C)CS(=O)(=O)N1CCC2(CC1)CCn1c(-c3cnn(C)c3)cnc12	2.953%
Cc1nnc(NC(=O)NC2CCOc3ccccc32)s1 (stereo not given)	11.11%
Cc1ccccc1NC(=O)N1CC[C@@H]2CN(C)S(=O)(=O)[C@@H]2CC1	-6.47%
CC(NC(=O)OC(C)(C)C)c1nnc(S(=O)(=O)Cc2ccccc2Cl)o1 (stereo not given)	135.1%
COc1ccccc1OC1CN(C(=O)C(c2ccccc2F)N(C)C)C1 (stereo not given)	10.69%
CS(=O)(=O)NCc1noc2c1CN(C(=O)C1CC1)CC2	103.2%
Cc1ccc(C(=O)Nc2nnc(CC(C)C)s2)c(-n2cnnn2)c1C	125.4%
O=C(NCCc1ccsc1)Nc1cccnc1N1CCCC1	0.6987%
O=C(Nc1cccc(F)c1)C1CCN(Cc2noc(C3CC3)n2)CC1	-5.725%
CN(CCC#N)C(=O)Cc1csc(-c2ncccn2)n1	2.424%
Cc1ncsc1CN1CC[C@H]2OCC[C@@]2(C(=O)NC2CC2)C1.O=C(O)C(F)(F)F	0.183%
O=C(c1ccco1)N1CCC(n2nc(-c3cccs3)ccc2=O)CC1	64.54%
O=C(Cc1ccccn1)N1C[C@H](OCc2cccnc2)[C@H]2COC[C@H]21.O=C(O)C(F)(F)F.O=C(O)C(F)(F)F	111.5%
O=C(C1CCS(=O)(=O)C1)N1CCC(=Cc2cccc(F)c2)CC1 (stereo not given)	0.7274%
CCOc1cccc2c1OCC(C(=O)NS(=O)(=O)c1ccc(Cl)cc1)=C2	-2.637%
OCCC1CN(C2CCC2)CCN1C1CCCC1 (stereo not given)	7.142%
O=C(Cc1cccc(F)c1)NCCCNC(=O)c1cccc(O)c1	95%
C[C@@H]1CN(C(=O)c2cnc(C3CC3)nc2)CC[C@@]1(O)C1CCOCC1	-14.06%
CC1CCc2nc(NC(=O)CN(C)C(=O)c3ccco3)sc2C1 (stereo not given)	6.016%
COc1cccc(CN(C)C(C)c2nccs2)c1OCCn1ccnc1 (stereo not given)	-3.505%
